Growth data for twelve molecules are collected here from PubChem BioAssay (NCI).

Common to all, as to test: NCI-60 one-dose screen, 48 h (100 = growth as untreated, 0 = no growth, -100 = all killed)
Settings in all cases: 10 µM unless noted

Assay [1] concerns NCI-H23 lung.
Assay [2] deals with NCI-H226 lung.
The subject of assay [3] is NCI-H322M lung.
For assay [4], the system named is HOP-62 NSCLC.
For assay [5], the system named is NCI-H460 lung.
Assay [6] relates to HOP-92 NSCLC.
For assay [7], the system named is NCI-H522 lung.
Assay [8] concerns A549/ATCC NSCLC.
The subject of assay [9] is 786-0 renal.
The test system of assay [10] is COLO 205 colon.
Assay [11] deals with DU-145 prostate.
Assay [12] concerns K-562 leukemia.
In assay [13] the test system is MALME-3M melanoma.
Assay [14] relates to MDA-MB-231 breast.
For assay [15], the system named is RXF 393 renal.
The test system of assay [16] is SF-268 CNS.
The subject of assay [17] is SF-295 CNS.
In assay [18] the test system is SF-539 CNS.
The test system of assay [19] is UACC-257 melanoma.
In assay [20] the test system is M14 melanoma.

The panel holds about 83,000 compounds, 20% with a hit somewhere; the sample as a whole holds those more often.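 The test compound was applied at a single concentration to cells in 96-well plates for 48 hours, and percent growth was recorded.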 A number with no mark means an inactive call. The source made the active and inactive calls. The calls were made as follows: active = growth percent below 10; inactive = the rest.

For `CCc1ccc(Oc2c(-c3ccc(OCCc4cccc(C(F)(F)F)c4)cc3O)n[nH]c2C(F)(F)F)cc1`, the growth in [1] is 4.8% (active); in assay [2], 52.9%; in [3], 76.7%; in assay [4] it was 76.6%; in assay [5], 2.53% (active); in assay [6], -5.8% (active). Further, the growth in assay [7] is -20.5% (active); in assay [8], 55.9%; in assay [9] it was 91.2%; in assay [10], 100%; in assay [11], 25.6%; in assay [12] it was 7.94% (active). The growth was 48.8% in assay [13]; 50.2% in assay [14]; 80.7% in [15]; 47.7% in assay [16]; 87.6% in [17]; 74% in assay [18]. For the same molecule, the results for the growth in assay [19] and in [20] were 56.6% and 59.1%, respectively.
Regarding `CC(=O)OC[C@H]1OC(Sc2sc(C(=O)c3ccc(Cl)cc3)c(N)c2-c2nc3ccccc3s2)[C@H](OC(C)=O)[C@@H](OC(C)=O)[C@@H]1OC(C)=O` (stereo not given in full), the growth is 63.3% in [1]; 75.9% in assay [2]; 93.9% in assay [3]; 90.3% in [4]; 67.5% in [5]; 93.7% in assay [6]. The growth in assay [7] is 88.1%; in assay [8] it was 86.4%; in assay [9], 99.3%; in assay [10], 90.4%; in [11], 70.7%; in assay [12], 87.7%. Further, the growth in assay [13] is 69.4%; in assay [14], 56.2%; in assay [15], 112%; in assay [16], 77.3%; in assay [17], 95.1%; in assay [18] it was 58.6%. Further, the results for the growth in [19] and in assay [20] were 96.6% and 89.6%, respectively.
Take `CCCCCCN1C(=O)/C(=c2\sc3n(c2=O)C2C(NN=3)N(CC)C(=O)N2CC)c2ccccc21` (stereo not given): the growth was 25.6% in assay [1]; -5.26% (active) in assay [2]; 43.5% in [3]; -1.75% (active) in assay [4]; -27.7% (active) in assay [5]; 37% in [6]. For the same molecule, the growth is -28.7% (active) in assay [7]; -47.6% (active) in assay [8]; -67.2% (active) in [9]; 7.62% (active) in assay [10]; 24.4% in [11]; 6.81% (active) in assay [12]. Further, the growth in assay [13] is 6.95% (active); in assay [14], 14.8%; in [15], 25.8%; in assay [16], 27.5%; in assay [17] it was -23% (active); in [18], -54.9% (active). Also, the growth in assay [19] was 39.3%; in assay [20] it was 20.3%.
On to `COc1ccc2[nH]c(-c3ccccc3)c(/C=C(\C#N)S(=O)(=O)c3ccccc3)c2c1`, for which the growth in [1] is 60%; in [2], 99.5%; in assay [3], 77.8%; in [4], 79.1%; in [5], 20%; in [6] it was 63.2%. Also, the growth in assay [7] was 64.3%; in [8], 45.1%; in assay [9], 69.1%; in assay [10], 46.6%; in [11], 70.1%; in assay [12], 5.1% (active). The growth was 47.7% in [13]; 56.8% in assay [14]; 57.5% in [15]; 72.2% in assay [16]; 43.2% in assay [17]; 42.3% in assay [18]. In addition, the growth was 78.6% in assay [19] and 42.7% in assay [20].
Take `CCCCCCCCCCCCCCCCCC1OCC(COC(=O)O[C@]2(CC)C(=O)OCc3c2cc2n(c3=O)Cc3cc4ccccc4nc3-2)O1` (stereo not given in full): the growth is 75.4% in assay [1]; 75.4% in assay [2]; 101% in [3]; 53% in [4]; 31.4% in assay [5]; 92.6% in [6]. Besides, the growth in [7] was 82.6%; in [8] it was 78.5%; in [9], 86.7%; in assay [10], 79.3%; in assay [11], 76%; in assay [12] it was 88.4%. Besides, the growth in assay [13] is 101%; in [14] it was 93.1%; in assay [15], 89.4%; in [16] it was 45.7%; in assay [17], 23.4%; in assay [18], 68.1%. In addition, the growth in assay [19] was 95.9%; in assay [20], 75.3%.
Take `CCOC(=O)Nc1ccc(-c2nc(-c3cccc(OCCN4CCOCC4)c3)c(-c3ccnc(Br)c3)[nH]2)cc1`: the growth in assay [1] is 47.3%; in [2], 56.3%; in [3], 58%; in [4], 50.8%; in [5], 54.1%; in [6], 54.1%. Also, the growth was 52% in [7]; 54.2% in [8]; -5.12% (active) in [9]; 48.2% in assay [10]; 67.2% in [11]; 1.64% (active) in assay [12]. In addition, the growth is 40.3% in assay [13]; 46.2% in assay [14]; -25.9% (active) in [15]; 62.3% in [16]; -53.9% (active) in assay [17]; 23.4% in assay [18]. Moreover, the figures for the growth in [19] and in [20] were 60% and 57.4%, respectively.
For the molecule `CCOC(=O)c1cn2ncnc(Oc3ccc(NC(=O)NCCN4CCN(C)CC4)c(Cl)c3)c2c1C`, the growth was 67.8% in [1]; 82.3% in assay [2]; 93% in assay [3]; 87.9% in [4]; 99.4% in [5]; 31.6% in assay [6]. The growth in assay [7] was 66.6%; in [8] it was 88.6%; in assay [9], 81.8%; in [10] it was 76.8%; in [11], 81.2%; in assay [12], 10.9%. The growth was 28.3% in assay [13]; 72% in assay [14]; 35.8% in [15]; 81.4% in assay [16]; 94.8% in [17]; 78.5% in assay [18]. The growth in [19] is -15.9% (active); in assay [20] it was -23.7% (active).
For the molecule `O=C1c2ccccc2NC(n2sc3ccccc3c2=O)N1c1ccccc1` (stereo not given), the growth was 99% in assay [1]; 93.3% in assay [2]; 91.9% in assay [3]; 92.3% in assay [4]; 107% in assay [5]; 95.2% in assay [6]. Also, the growth in assay [7] is 76.8%; in [8], 101%; in assay [9], 92%; in assay [10], 115%; in [11], 107%; in assay [12], 95.5%. Further, the growth in [13] is 106%; in assay [14], 90.6%; in assay [15] it was 110%; in [16] it was 91.7%; in assay [17], 99.6%; in [18] it was 94.7%. Further, the growth in assay [19] is 120%; in assay [20], 102%.
For `N#Cc1cccc(NC(=O)c2cc(-c3ccc(F)cc3F)ccc2O)c1`, the growth in assay [1] is 1.56% (active); in assay [2], 3.58% (active); in [3], 1.78% (active); in assay [4], 23%; in [5] it was 6.49% (active); in [6] it was -24.2% (active). Also, the growth in [7] was -3.38% (active); in [8] it was 27.3%; in [9] it was 31.1%; in [10], 107%; in [11], 18.4%; in assay [12] it was 13.3%. For the same molecule, the growth in assay [13] is -25.1% (active); in assay [14], -2.77% (active); in [15], 3.07% (active); in [16] it was 14.5%; in assay [17], 80.5%; in assay [18], 16.3%. Also, the growth in assay [19] is -10% (active); in assay [20], 23.6%.
On to `Nc1nc(-c2cccc3ccccc23)cc2ccccc12`, for which the growth is 11.1% in assay [1]; -7.36% (active) in assay [2]; 46.5% in assay [3]; 13.7% in assay [4]; 0.0786% (active) in assay [5]; 19% in [6]. Further, the growth is -34.3% (active) in assay [7]; 28.7% in assay [8]; 20.9% in assay [9]; -18.4% (active) in [10]; 7.32% (active) in assay [11]; -43.8% (active) in assay [12]. Besides, the growth in assay [13] was 82.2%; in assay [14] it was 20.7%; in assay [15] it was -4.3% (active); in assay [16], 23.7%; in assay [17], -50.2% (active); in assay [18], -35.9% (active). The growth in assay [19] was 56.6%; in [20], -29.5% (active).
Regarding `CCC12CCC[N+]3([O-])CCC4(C(=Nc5ccccc54)C(O)(C(=O)OC)C1)C23` (stereo not given), the growth in [1] is 101%; in [2], 106%; in assay [3], 103%; in assay [4], 94.5%; in assay [5], 111%; in assay [6] it was 94.4%. Besides, the growth is 115% in assay [7]; 114% in assay [8]; 106% in [9]; 118% in assay [10]; 103% in [11]; 109% in assay [12]. Further, the growth in [13] is 104%; in [14], 103%; in assay [15], 113%; in assay [16], 96.2%; in assay [17] it was 102%; in assay [18] it was 103%. Further, the results for the growth in assay [19] and in assay [20] were 115% and 96.7%, respectively.
As to `COc1ccc2sc3c(NCCCN(C)C)nc4ccccc4c3c(=O)c2c1`, the growth was 56.7% in [1]; 82.4% in [2]; 80.3% in [3]; 74.7% in assay [4]; -69.5% (active) in assay [5]; 20% in assay [6]. For the same molecule, the growth in [7] is 79.4%; in assay [8], 73.9%; in assay [9], 68.5%; in assay [10], -1.26% (active); in assay [11], 41.3%; in assay [12], -21.9% (active). Also, the growth in assay [13] is 58%; in assay [14], -6.11% (active); in assay [15], 44.1%; in assay [16], 66.4%; in [17], 83.7%; in [18], 1.35% (active). In addition, the growth in assay [19] was 76.7%; in assay [20], -57.8% (active).
